Lassa entry inh = inhibitors of Lassa virus binding or cell entry | AID 540256 | Potency, µM (series often up to 37.9 µM), for the others: at the highest dose activity change, negative = inhibition, most hits filed as inhibitors | 300,000 tested, 1.2% active | Lassa virus pseudotype entry inhibition, cell reporter; calls by dose curve; tested in HEK293 cells; further: potency means the concentration at half of the fitted maximal effect; nearly all actives have a fitted effect of over 50% in size
FMDV antiviral = foot and mouth disease virus antiviral activity; FMDV antiviral cell-based qHTS; 410,000 tested, 1.2% active; Potency, µM (series often up to 57.9 µM), for the others: at the highest dose activity change, negative = inhibition, actives largely listed as inhibitors; AID 1159524; calls by dose curve; tested in HEK293T cells; further: read-out not given here; potency means the concentration at half of the fitted maximal effect; nearly all actives have a fitted effect of over 45% in size
Marburg entry inh = blocks Marburg virus binding to or entry into cells; Marburg virus pseudotyped entry inhibition, cell reporter; Potency, µM (highest dose often 37.8 µM), without a hit: top-dose activity change, negative = inhibition, hits mostly inhibitors; 300,000 tested, 1.8% active; AID 540276; calls by dose curve; tested in HEK293 cells; further: potency means the concentration at half of the fitted maximal effect
HCMV antiviral = human cytomegalovirus inhibition; activity change, negative = inhibition, % at 57.5 µM; HFF cells, HCMV-luciferase reporter, 72 h; active compounds read low; 410,000 tested, 4.5% active; AID 1259415; in the data active means activity change below about -60%; inconclusive means no clear call, values can overlap the other calls; inactive means above about -39%
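Screen run at 2 compound doses on HFFs infected with reporter HCMV, MOI 1 PFU/cell. Luciferase activity from cell lysates at 72 h post infection gave inhibition relative to buffer-only and Salinomycin wells.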
HCV inh = inhibitors of hepatitis C virus infection. AID 651820. Huh7.5.1 HCVcc-Cre infection, luciferase reporter, 44 h. 340,000 tested, 3.4% active. Potency, µM (top dose mostly 41.8 µM), for the others: at the top dose activity change, negative = inhibition, usual class: inhibitors; active means well fitted inhibition curve with a large enough effect; inconclusive means small, poorly fitted or top-dose-only effect, or another doubt; inactive means no such curve, though single readings can be large or run the other way; further: potency means the concentration at half of the fitted maximal effect
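Seed cells (1,000/well) for 4 h; treat with compound and infect with HCVcc-Cre, moi about 0.5. Incubate 44 h, then detect luciferase activity.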
* hit, by the source's call; u = inconclusive; x = no result given; ! = a repeat was not active; [ ] = dose if it differs, or a comment. Shown are actives, neighbours in structure and some others; about 7.9% of the full set was active somewhere. On the % scale 0 is the no-effect control and ±100 the full control effect.

SMILES | Lassa entry inh | FMDV antiviral | Marburg entry inh | HCMV antiviral | HCV inh
O=C1CN(C(=O)c2ccc(S(=O)(=O)N3CCCC3)cc2)C(c2ccccc2)c2cc(Br)ccc2N1 (stereo not given) | u | 0.0% | 4.5%[46.1 µM] | -31.3 | x
CCC[C@@H]1NC(=O)CNC(=O)[C@H](Cc2ccccc2)NC(=O)[C@H]([C@H](C)O)NC(=O)[C@H](CCC(N)=O)NC(=O)C(C(C)C(C)Cl)NC(=O)[C@H](CC(C)C)N(C)C(=O)[C@H](C)NC(=O)CC(O)C(NC(=O)[C@@H](CC(C)C)NC=O)C(C)OC1=O (stereo not given in full) | x | x | x | 18.3 | x
CN=c1scc(C)n1/N=C/c1ccc(O)c(O)c1O | 1.5% | -23.9% | u | -5.2 | -17.2%
COc1ccc(CCC(C)N2CCC(Oc3ccc(C(=O)N4CCCC4)cc3)CC2)cc1 (stereo not given) | -29.9% | 15.2% | u | -8.2 | u
COc1ccc2c(C)nc(Nc3nc(C)c(C)c(=O)[nH]3)nc2c1 | u | 50.6% | u | -102.0* | u
Nc1ncc(/C=C/CNC(=O)c2cc(Cl)c(Br)[nH]2)[nH]1 | x | x | x | -14.6 | x
CC(=O)c1ccc(N2CCN(c3ncnc4c3cnn4-c3cc(Cl)ccc3C)CC2)cc1 | 0.1%[46.1 µM] | 14.1µM* | x | -8.4 | x
Cc1ccc(C(C)C)c(OCC(O)CN(C)Cc2ccccc2)c1 (stereo not given) | u | u | u | -70.4* | u
CCOc1cc(OCC)cc(C(=O)Nc2cccc(-c3nc4ccccc4[nH]3)c2)c1 | u | u | x | -98.3* | x
CC(C)C(NS(C)(=O)=O)c1nnc2n1CCN(Cc1ccc(C#CC(C)(C)O)cc1)CC2 (stereo not given) | x | -0.3% | x | x | x
O=C(O)c1cccc(-c2nnn(Cc3ccccc3Cl)n2)c1 | 8.2µM* | -25.4% | 6.31µM* | 117.4 | 17.2%
Cc1nn(C)c2c1c(-c1ccccc1)cc(=O)n2Cc1c(F)cccc1Cl | 24.3%[46.1 µM] | -8.8% | x | -2.1 | x
CCOC(=O)c1ccoc1CN1CCN(S(=O)(=O)c2ccc(C)c(C)c2)CC1 | -26.0% | -22.6% | -23.0% | -62.8* | u
COc1ccc(NS(=O)(=O)c2ccc3c(c2)CCN3C(=O)C2CC2)cc1OC | u | -4.9% | u | -29.6 | x
CCOCCCN(Cc1ccco1)C(=O)c1cc2c(s1)-c1c(C)cccc1OC2 | x | 16.6% | -12.0%[46.1 µM] | -30.7 | x
O=C(Nc1cc(F)ccc1F)c1ccc2c(c1)nnn2C1CCCC1 | -2.5%[46.1 µM] | 43.6% | x | 36.5 | x
CC(C)[C@H](NC(=O)c1ccccc1Cl)C(=O)Nc1nc(-c2ccccn2)cs1 | u | u | u | -82.7* | u
CCOc1c(Br)cc(/C=N\NC(=O)c2ccccc2)cc1OC | 11.6% | -28.5% | u | -62.5* | u
COc1ccc(N(CC(=O)N2CCN(c3ccc(Cl)cc3)CC2)S(=O)(=O)c2c(C)n[nH]c2C)cc1 | u | -1.2% | u | -72.7* | u
COC(=O)c1cc2occc2n1CC(=O)Nc1cccc(SC)c1 | x | -7.3% | -18.0%[46.1 µM] | 0.2 | x
Cc1sc2nc[nH]c(=O)c2c1-c1ccc(Cl)cc1 | 16.4%[46.1 µM] | -18.8% | u | -74.0* | -11.9%
Nc1nc2ccccc2n1C(=O)c1ccc(F)cc1 | 7.08µM* | -66.1% | u | -38.0 | -0.5%
CC1Cc2ccccc2N1C(=O)c1ccc(N2CCCC2)c([N+](=O)[O-])c1 (stereo not given) | u | u | u | -38.8 | 12.6µM*
COc1cc(CNCCN2CCOCC2)ccc1OCc1ccc(Cl)cc1Cl | u | -20.0% | u | -84.9* | u
Cc1cccc(Nc2nc(N)c([N+](=O)[O-])c(NCCO)n2)c1 | x | 9.5% | x | -7.6 | -1.7%
SMILES | Lassa entry inh | FMDV antiviral | Marburg entry inh | HCMV antiviral | HCV inh
COCCn1c(C)cc(O)c(C(c2ccc(OC)cc2)N2CCN(c3ccccc3)CC2)c1=O (stereo not given) | 2.6%[46.1 µM] | -20.9% | x | -12.2 | x
O=C(COc1ccc(Br)cc1CNCCCN1CCOCC1)Nc1ccccc1 | u | -8.8% | u | -9.9 | u
CC1=C(C(=O)OC2CCCCCCC2)C(c2cccc(O)c2)NC(=O)N1 (stereo not given) | 1.83µM* | u | u | 43.2 | 8.6%
Cc1cccc(-n2ncc3c2CCCC3NC(=O)C2CCOCC2)c1C (stereo not given) | -8.5% | 0.0% | -29.1% | -37.8 | 22.4µM*
CCC(CC)C(=O)Nc1ccc([N+](=O)[O-])cn1 | 0.1%[46.1 µM] | -18.0% | 8.2%[46.1 µM] | -83.9* | 0.8%
CCS(=O)(=O)N1CC(=O)N(c2ccccc2C)C(C)(C(=O)NC2CCCCC2)C1 (stereo not given) | 4.0%[46.1 µM] | 3.7% | x | 0.0 | x
CC(Oc1ccccc1)C(=O)N/N=C/c1ccccn1 (stereo not given) | 6.7% | -23.1% | 11.3% | 25.1 | 16.9%
Oc1ccc(/C=N/Nc2nc(N3CCCC3)nc(N3CCCC3)n2)cc1O | u | -12.1% | u | -34.0 | -15.8%
Cc1ccsc1-c1nc(CN2CCN(C)C(=O)[C@@H]2C)c(C)o1 | 6.0%[46.1 µM] | -2.7% | -15.4%[46.1 µM] | 29.7 | 0.0%
CC1=Nc2cc(C(=O)NC3CCCC3)ccc2Sc2ccc(C)cc21 | -33.0%[46.1 µM] | -2.2% | u | -93.4* | x
CCN(CC)CCNC(=O)c1ccc(NC(=O)c2ccc(COc3ccccc3)cc2)cc1 | 16.1%[46.1 µM] | -5.8% | u | u | 11.2µM*
COc1ccc(NC(=O)CSc2ncc3c(n2)-c2ccccc2N(C)S3(=O)=O)cc1Cl | -13.6%[46.1 µM] | -25.6% | x | 6.8 | x
CCOc1ccc(NC(=O)CN(Cc2ccccc2)S(=O)(=O)c2ccc3nc(C)sc3c2)cc1 | u | -10.8% | x | -26.0 | x
CCN1CCN(C(=O)c2cnn3c(C(F)F)cc(-c4ccc(C)cc4)nc23)CC1 | -22.9% | -23.9% | u | 31.1 | -26.7%
COc1ccc(/C=C/c2nc(C#N)c(N3CCN(c4ccccc4)CC3)o2)cc1OC | -9.7%[46.1 µM] | -9.0% | 1.0%[46.1 µM] | -35.3 | x
CC1CCN(c2nc(NCc3ccco3)nc(N)c2[N+](=O)[O-])CC1 | u | u | -18.7% | -16.8 | u
O=C(NCc1ccccn1)C(=O)N/N=C/c1ccc2c(c1)OCO2 | x | 55.9% | x | -90.5* | -2.4%
CCN(CC)c1cc2c(cc1F)c(=O)c(S(=O)(=O)c1ccc(C)cc1)cn2Cc1ccc(F)cc1 | 5.8%[46.1 µM] | -14.2% | x | 3.2 | x
CCN(CC)c1nc(NNC(=O)c2ccccc2)nc(N(CC)CC)n1 | 12.8% | 3.4% | 3.7% | -70.3* | -20.4%
COc1ccc(OC)c(NC(=O)CSC2=NN3CCCC(=O)N=C3S2)c1 | -35.5%[46.1 µM] | -25.7% | 11.5%[46.1 µM] | 4.4 | -21.7%
CC(CC(=O)Nc1ccc2c(c1)c(=O)n(C)n2Cc1ccc(Cl)cc1)C(F)(F)F (stereo not given) | x | -14.4% | x | -71.9* | x
O=C(O)C(c1ccccc1)N1C(=O)/C(=C/c2cccs2)SC1=S (stereo not given) | 10.7% | -1.1% | 8.0%[46.1 µM] | u | 6.5%
